{"source": "PubChem BioAssay (EPA / NIEHS)", "key": {"[1]": {"target": "human Peripheral-type Benzodiazepine Receptor (PBR), TSPO (gene 706) (UniProt P30536)", "sequence (P30536 whole entry, looked up)": "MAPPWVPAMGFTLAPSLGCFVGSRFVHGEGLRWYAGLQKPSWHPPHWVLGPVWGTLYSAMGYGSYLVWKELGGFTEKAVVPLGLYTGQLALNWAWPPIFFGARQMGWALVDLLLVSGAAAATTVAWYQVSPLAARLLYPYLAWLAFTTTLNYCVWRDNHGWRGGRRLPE", "experiment": "NVS_MP_hPBR: NovaScreen (NVS) Membrane Protein Assay for human Peripheral-type Benzodiazepine Receptor (PBR) (AID 2283331);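 further: hits reduce radioligand binding relative to DMSO baseline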", "procedure,_shortened": "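Radioligand displacement on human colonic cell membranes, 1 h incubation; bound radioactivity by filtration and scintillation counting. Primary screen in duplicate at 25 uM single concentration, actives followed up in concentration series; loss of binding versus DMSO.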"}, "[2]": {"target": "rat Peripheral-type Benzodiazepine Receptor (PBR), Tspo (gene 24230) (UniProt P16257)", "sequence (P16257 whole entry, looked up)": "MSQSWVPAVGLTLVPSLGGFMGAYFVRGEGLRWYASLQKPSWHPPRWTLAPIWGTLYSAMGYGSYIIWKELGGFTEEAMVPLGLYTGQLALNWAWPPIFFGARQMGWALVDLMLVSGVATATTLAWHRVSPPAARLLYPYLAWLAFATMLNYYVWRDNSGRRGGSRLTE", "experiment": "NVS_MP_rPBR: NovaScreen (NVS) Membrane Protein Assay for rat Peripheral-type Benzodiazepine Receptor (PBR) (AID 2283335)", "procedure,_shortened": "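Radioligand displacement, rat kidney membrane prep, 1 h exposure, filter-based scintillation read; DMSO baseline, loss-of-signal scored. Primary screen at 25 uM in duplicate, actives followed up in concentration series.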"}, "[3]": {"tested_on": "NCBI gene 100848466", "experiment": "NVS_NR_bPR: NovaScreen (NVS) Nuclear Receptor Binding Assay for bovine Progextron Receptor (PR) (AID 2283343);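 on AC50: actives lower bound radioligand signal below DMSO meaning displacement of the label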", "procedure,_shortened": "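Bovine uterine membrane preparation; radioligand displacement read by scintillation counting 18 h after dosing. Primary screen single concentration, 25 uM, in duplicate; actives followed up in concentration series. Signal loss versus DMSO baseline.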"}, "[4]": {"target": "human Constitutive Androstane Receptor (CAR), NR1I3 (gene 9970) (UniProt Q14994)", "sequence (Q14994 whole entry, looked up)": "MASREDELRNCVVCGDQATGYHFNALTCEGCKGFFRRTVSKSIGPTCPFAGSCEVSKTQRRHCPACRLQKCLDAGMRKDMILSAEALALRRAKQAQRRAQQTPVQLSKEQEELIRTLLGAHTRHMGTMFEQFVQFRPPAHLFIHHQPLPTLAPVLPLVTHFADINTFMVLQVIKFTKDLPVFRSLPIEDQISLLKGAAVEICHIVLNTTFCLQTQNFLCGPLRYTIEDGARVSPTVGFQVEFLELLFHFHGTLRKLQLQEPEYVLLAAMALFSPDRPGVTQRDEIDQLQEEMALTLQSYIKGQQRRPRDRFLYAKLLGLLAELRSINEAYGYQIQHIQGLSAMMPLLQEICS", "experiment": "NVS_NR_hCAR_Antagonist: NovaScreen (NVS) Nuclear Receptor Binding Assay for human Constitutive Androstane Receptor Antagonism (CAR) (AID 2283344)", "procedure,_shortened": "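Cell-free TR-FRET binding read 1 h after dosing, antagonist mode; loss of signal versus DMSO baseline. Primary screen in duplicate at a single 25 uM; actives retested in concentration series.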"}, "[5]": {"target": "Bile acid receptor (Homo sapiens) (UniProt Q96RI1)", "sequence (Q96RI1 whole entry, looked up)": "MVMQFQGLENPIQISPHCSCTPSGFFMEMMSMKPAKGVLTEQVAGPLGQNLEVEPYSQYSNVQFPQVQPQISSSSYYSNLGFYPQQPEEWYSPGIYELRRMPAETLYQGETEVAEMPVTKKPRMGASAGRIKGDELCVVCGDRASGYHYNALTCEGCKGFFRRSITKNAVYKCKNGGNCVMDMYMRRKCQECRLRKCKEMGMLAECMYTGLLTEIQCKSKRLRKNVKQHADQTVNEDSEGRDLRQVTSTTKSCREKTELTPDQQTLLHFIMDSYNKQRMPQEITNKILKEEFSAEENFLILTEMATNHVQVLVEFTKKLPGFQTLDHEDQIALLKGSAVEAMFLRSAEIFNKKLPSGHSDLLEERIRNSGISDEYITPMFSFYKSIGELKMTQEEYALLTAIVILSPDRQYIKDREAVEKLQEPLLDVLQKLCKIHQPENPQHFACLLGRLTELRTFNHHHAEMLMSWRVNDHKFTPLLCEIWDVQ", "experiment": "NVS_NR_hFXR_Agonist: NovaScreen (NVS) Nuclear Receptor Binding Assay for human Farnesoid X Receptor Agonism (FXR) (AID 2283347)", "procedure,_shortened": "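Cell-free TR-FRET binding assay with extracted human FXR protein, agonist format, read 1 h after dosing. Primary screen at 25 uM single concentration in duplicate, actives retested in concentration series; gain of signal versus DMSO.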"}, "[6]": {"target": "Voltage-gated inwardly rectifying potassium channel KCNH2 (Homo sapiens) (UniProt Q12809)", "experiment": "NVS_IC_hKhERGCh: NovaScreen (NVS) Ion Channel Assay for human Potassium Channel ERG (KhERGCh) (AID 2283333)", "procedure,_shortened": "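Cell-free radioligand competition binding on hERG protein extracted from CHO cells, read by filter-based scintillation counting 0.75 h after dosing. Primary screen at 25 uM in duplicate, actives followed in concentration series. Signal loss fitted versus DMSO.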"}, "[7]": {"target": "bovine Estrogen Receptor (ER), ESR1 (gene 407238) (UniProt P49884)", "sequence (P49884 whole entry, looked up)": "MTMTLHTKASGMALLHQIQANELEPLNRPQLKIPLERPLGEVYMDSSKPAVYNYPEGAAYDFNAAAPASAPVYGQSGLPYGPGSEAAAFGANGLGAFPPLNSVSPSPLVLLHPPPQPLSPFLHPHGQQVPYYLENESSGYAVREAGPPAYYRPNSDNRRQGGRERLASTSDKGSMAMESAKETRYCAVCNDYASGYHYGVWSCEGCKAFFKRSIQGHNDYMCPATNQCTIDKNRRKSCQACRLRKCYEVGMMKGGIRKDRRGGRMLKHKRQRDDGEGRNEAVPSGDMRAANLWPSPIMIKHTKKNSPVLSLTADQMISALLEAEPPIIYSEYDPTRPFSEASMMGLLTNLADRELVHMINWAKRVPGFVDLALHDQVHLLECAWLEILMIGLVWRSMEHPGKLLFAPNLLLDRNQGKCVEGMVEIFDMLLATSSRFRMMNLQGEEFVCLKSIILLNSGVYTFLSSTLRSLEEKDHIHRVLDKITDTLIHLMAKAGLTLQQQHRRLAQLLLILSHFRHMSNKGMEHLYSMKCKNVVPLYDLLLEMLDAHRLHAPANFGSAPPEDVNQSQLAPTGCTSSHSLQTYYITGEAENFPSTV", "experiment": "NVS_NR_bER: NovaScreen (NVS) Nuclear Receptor Binding Assay for bovine Estrogen Receptor (ER) (AID 2283345);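 further: actives lower the bound radioligand count which means they displace the ER ligand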", "procedure,_shortened": "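Displacement of a radioligand from estrogen receptor in bovine uterine membrane preparations; scintillation signal taken at 18 hours, DMSO as baseline. Single-concentration duplicates (25 uM) preceded concentration-response follow-up of actives.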"}, "[8]": {"target": "Estrogen receptor (Homo sapiens) (UniProt P03372)", "sequence (P03372 whole entry, looked up)": "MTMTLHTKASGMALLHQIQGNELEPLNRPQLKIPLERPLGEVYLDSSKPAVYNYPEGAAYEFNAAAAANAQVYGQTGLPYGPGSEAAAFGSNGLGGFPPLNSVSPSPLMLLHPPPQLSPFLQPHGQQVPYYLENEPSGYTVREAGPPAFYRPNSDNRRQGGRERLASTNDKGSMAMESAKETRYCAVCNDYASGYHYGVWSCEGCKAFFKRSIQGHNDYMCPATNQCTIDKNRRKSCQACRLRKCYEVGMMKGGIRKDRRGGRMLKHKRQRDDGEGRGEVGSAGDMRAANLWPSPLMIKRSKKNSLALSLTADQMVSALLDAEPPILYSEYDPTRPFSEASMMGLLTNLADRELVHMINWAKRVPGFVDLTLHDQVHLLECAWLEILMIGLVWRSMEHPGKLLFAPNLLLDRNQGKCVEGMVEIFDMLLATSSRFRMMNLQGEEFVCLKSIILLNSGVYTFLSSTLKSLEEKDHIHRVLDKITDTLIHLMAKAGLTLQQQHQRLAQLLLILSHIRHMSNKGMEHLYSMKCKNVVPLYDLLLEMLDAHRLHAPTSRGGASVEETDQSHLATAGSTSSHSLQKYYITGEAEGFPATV", "experiment": "NVS_NR_hER: NovaScreen (NVS) Nuclear Receptor Binding Assay for human Estrogen Receptor (ER) (AID 2283348)", "procedure,_shortened": "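Radioligand competitive displacement binding to estrogen receptor from MCF7 extract, cell-free; 18 h after dosing, scintillation read-out. Primary screen in duplicate at 25 uM; actives followed up in concentration series; loss of signal vs DMSO.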"}, "[9]": {"target": "chimpanzee Androgen Receptor (AR), AR (gene 747460) (UniProt O97775)", "sequence (O97775 whole entry, looked up)": "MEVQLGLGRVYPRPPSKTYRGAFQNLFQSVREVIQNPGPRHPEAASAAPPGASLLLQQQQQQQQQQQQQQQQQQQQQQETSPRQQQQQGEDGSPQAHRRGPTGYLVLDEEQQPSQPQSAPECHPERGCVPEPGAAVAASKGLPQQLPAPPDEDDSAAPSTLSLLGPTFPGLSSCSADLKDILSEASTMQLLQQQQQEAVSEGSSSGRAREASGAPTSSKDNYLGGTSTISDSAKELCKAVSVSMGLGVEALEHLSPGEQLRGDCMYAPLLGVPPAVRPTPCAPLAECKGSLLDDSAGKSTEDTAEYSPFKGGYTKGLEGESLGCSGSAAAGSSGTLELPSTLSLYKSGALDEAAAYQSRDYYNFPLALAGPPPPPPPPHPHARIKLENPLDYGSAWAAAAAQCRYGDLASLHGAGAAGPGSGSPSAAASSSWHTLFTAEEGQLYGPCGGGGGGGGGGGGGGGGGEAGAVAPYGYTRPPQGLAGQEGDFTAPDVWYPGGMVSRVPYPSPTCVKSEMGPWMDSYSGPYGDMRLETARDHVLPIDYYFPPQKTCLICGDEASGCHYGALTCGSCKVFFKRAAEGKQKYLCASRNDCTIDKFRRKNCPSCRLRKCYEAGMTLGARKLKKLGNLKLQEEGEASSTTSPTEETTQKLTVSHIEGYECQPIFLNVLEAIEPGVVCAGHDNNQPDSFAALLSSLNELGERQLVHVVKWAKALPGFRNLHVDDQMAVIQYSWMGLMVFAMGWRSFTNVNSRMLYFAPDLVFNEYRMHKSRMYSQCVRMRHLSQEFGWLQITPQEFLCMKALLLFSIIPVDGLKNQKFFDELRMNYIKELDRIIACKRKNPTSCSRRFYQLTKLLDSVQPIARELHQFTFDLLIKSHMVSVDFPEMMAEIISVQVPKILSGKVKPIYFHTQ", "experiment": "NVS_NR_cAR: NovaScreen (NVS) Nuclear Receptor Binding Assay for chimpanzee Androgen Receptor (AR) (AID 2283346)", "procedure,_shortened": "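Radioligand binding to chimpanzee AR expressed in Sf9/Sf21 cells, cell-free, measured 72 h after dosing by lysate-based scintillation counting. Loss of signal vs DMSO; initial duplicate screen at 25 uM, actives retested in concentration series.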"}, "[10]": {"target": "Small conductance calcium-activated potassium channel protein 1 (Rattus norvegicus) (UniProt P70606)", "sequence (P70606 whole entry, looked up)": "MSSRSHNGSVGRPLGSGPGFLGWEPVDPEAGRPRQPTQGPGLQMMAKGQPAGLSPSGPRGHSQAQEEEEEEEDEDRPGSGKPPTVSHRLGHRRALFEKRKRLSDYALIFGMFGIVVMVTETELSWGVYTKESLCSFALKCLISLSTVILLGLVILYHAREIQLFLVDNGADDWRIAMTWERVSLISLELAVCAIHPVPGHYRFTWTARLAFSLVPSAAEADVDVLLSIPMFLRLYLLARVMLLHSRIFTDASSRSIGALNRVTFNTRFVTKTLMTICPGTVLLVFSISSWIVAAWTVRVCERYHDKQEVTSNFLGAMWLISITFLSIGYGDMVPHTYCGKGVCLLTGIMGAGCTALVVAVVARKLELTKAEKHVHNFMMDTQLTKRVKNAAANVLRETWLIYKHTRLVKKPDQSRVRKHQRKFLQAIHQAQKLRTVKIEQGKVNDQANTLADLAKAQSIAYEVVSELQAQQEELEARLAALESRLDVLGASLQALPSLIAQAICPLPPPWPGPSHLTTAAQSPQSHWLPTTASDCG", "experiment": "NVS_IC_rKCaCh: NovaScreen (NVS) Ion Channel Assay for rat Potassium Channel, Ca2+ Act., VI (KCaCh) (AID 2283336)", "procedure,_shortened": "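Radioligand binding to rat forebrain membranes, cell-free, read 1 hour after dosing by filter-based scintillation counting. Compounds first run in duplicate at 25 uM, actives then in concentration series; loss of signal vs DMSO indicates displacement.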"}, "[11]": {"target": "rat Gamma-Aminobutyric Acid Type A Receptor BDZ, alpha 6 site (GABARa6), Gabra6 (gene 29708) (UniProt P30191)", "sequence (P30191 whole entry, looked up)": "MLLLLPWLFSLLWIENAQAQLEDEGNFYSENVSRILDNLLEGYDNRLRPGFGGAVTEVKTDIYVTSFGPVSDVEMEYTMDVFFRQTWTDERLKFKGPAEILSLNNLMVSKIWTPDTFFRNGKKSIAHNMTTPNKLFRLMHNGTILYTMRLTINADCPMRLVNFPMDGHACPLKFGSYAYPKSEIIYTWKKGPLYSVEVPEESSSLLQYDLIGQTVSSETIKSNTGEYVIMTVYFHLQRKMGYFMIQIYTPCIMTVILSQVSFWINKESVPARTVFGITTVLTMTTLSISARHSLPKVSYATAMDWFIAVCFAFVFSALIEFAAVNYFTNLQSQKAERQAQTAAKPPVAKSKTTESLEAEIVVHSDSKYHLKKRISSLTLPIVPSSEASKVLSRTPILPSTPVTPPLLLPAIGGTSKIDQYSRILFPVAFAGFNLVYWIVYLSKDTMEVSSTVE", "experiment": "NVS_LGIC_rGABARa6: NovaScreen (NVS) Ligand-Gated Ion Channel Assay for rat Gamma-Aminobutyric Acid Type A Receptor BDZ, alpha 6 site (GABARa6) (AID 2283339)", "procedure,_shortened": "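Rat cerebellar membranes; radioligand binding, filtration and scintillation counting, read 1 h after dosing. Single-concentration duplicate screen at 25 uM, then concentration-response up to 50 uM for actives; loss of signal fitted versus DMSO baseline.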"}}, "note": "Results filed as inconclusive are left out. The source made the active and inactive calls. How the source made its calls: active means hit-call score of the fitted dose curve at least 0.9, where 1 is the maximum; inconclusive means response in the unintended direction; inactive means score below 0.9."}
{"compound": "CCOP(=S)(OCC)SCCSCC", "values": [{"measurement": "outcome", "setting": "[1]", "result": "inactive"}, {"measurement": "AC50", "setting": "[2]", "result": "17.9 µM (active)"}, {"measurement": "AC50", "setting": "[3]", "result": "25 µM (active)"}, {"measurement": "outcome", "setting": "[4]", "result": "inactive"}]}
{"compound": "CCCCOC(=O)c1ccccc1C(=O)O", "values": [{"measurement": "outcome", "setting": "[1]", "result": "inactive"}, {"measurement": "outcome", "setting": "[5]", "result": "inactive"}]}
{"compound": "CNC(=O)Oc1cccc2c1OC(C)(C)O2", "values": [{"measurement": "outcome", "setting": "[4]", "result": "inactive"}]}
{"compound": "CSc1nc(NC(C)C)nc(NC(C)C)n1", "values": [{"measurement": "AC50", "setting": "[6]", "result": "6.4 µM (active)"}]}
{"compound": "N#CSCSC#N", "values": [{"measurement": "outcome", "setting": "[4]", "result": "inactive"}, {"measurement": "outcome", "setting": "[5]", "result": "inactive"}]}
{"compound": "CSC1=N[C@@](C)(c2ccccc2)C(=O)N1Nc1ccccc1", "values": [{"measurement": "AC50", "setting": "[4]", "result": "3.63 µM (active)"}]}
{"compound": "CCC(=NOC/C=C/Cl)C1=C(O)CC(C2CCOCC2)CC1=O", "note": "(stereo not given)", "values": [{"measurement": "outcome", "setting": "[1]", "result": "inactive"}, {"measurement": "outcome", "setting": "[2]", "result": "inactive"}, {"measurement": "outcome", "setting": "[4]", "result": "inactive"}]}
{"compound": "CNC(=O)ON=C(SC)C(=O)N(C)C", "values": [{"measurement": "outcome", "setting": "[1]", "result": "inactive"}, {"measurement": "outcome", "setting": "[2]", "result": "inactive"}, {"measurement": "outcome", "setting": "[3]", "result": "inactive"}, {"measurement": "outcome", "setting": "[4]", "result": "inactive"}, {"measurement": "outcome", "setting": "[7]", "result": "inactive"}, {"measurement": "outcome", "setting": "[8]", "result": "inactive"}]}
{"compound": "CN(C)[C@@H]1C(=O)C(C(N)=O)=C(O)[C@@]2(O)C(=O)C3=C(O)c4c(O)cccc4[C@@](C)(O)[C@H]3[C@H](O)[C@@H]12", "values": [{"measurement": "AC50", "setting": "[1]", "result": "12.9 µM (active)"}, {"measurement": "outcome", "setting": "[2]", "result": "inactive"}, {"measurement": "AC50", "setting": "[9]", "result": "11.3 µM (active)"}]}
{"compound": "CCOP(=S)(OCC)Oc1cc(C)nc(C(C)C)n1", "values": [{"measurement": "outcome", "setting": "[1]", "result": "inactive"}, {"measurement": "AC50", "setting": "[2]", "result": "1.3 µM (active)"}, {"measurement": "outcome", "setting": "[3]", "result": "inactive"}, {"measurement": "outcome", "setting": "[4]", "result": "inactive"}]}
{"compound": "Cc1cc(C2CC2)nc(Nc2ccccc2)n1", "values": [{"measurement": "AC50", "setting": "[1]", "result": "25 µM (active)"}, {"measurement": "AC50", "setting": "[2]", "result": "7.55 µM (active)"}, {"measurement": "AC50", "setting": "[4]", "result": "25 µM (active)"}]}
{"compound": "CCOP(=S)(OCC)Oc1ccc2c(C)c(Cl)c(=O)oc2c1", "values": [{"measurement": "AC50", "setting": "[1]", "result": "3.86 µM (active)"}, {"measurement": "AC50", "setting": "[2]", "result": "0.541 µM (active)"}, {"measurement": "AC50", "setting": "[3]", "result": "1.01 µM (active)"}]}
{"compound": "CC1(C(=O)Nc2ccc(O)c(Cl)c2Cl)CCCCC1", "values": [{"measurement": "AC50", "setting": "[1]", "result": "1.78 µM (active)"}, {"measurement": "AC50", "setting": "[2]", "result": "0.47 µM (active)"}, {"measurement": "outcome", "setting": "[4]", "result": "inactive"}]}
{"compound": "C[N+]1(C)CCCCC1", "values": [{"measurement": "outcome", "setting": "[2]", "result": "inactive"}]}
{"compound": "COc1cccc(C(=O)NN(C(=O)c2cc(C)cc(C)c2)C(C)(C)C)c1C", "values": [{"measurement": "outcome", "setting": "[4]", "result": "inactive"}]}
{"compound": "CCOP(=S)(OCC)Oc1ccc([N+](=O)[O-])cc1", "values": [{"measurement": "outcome", "setting": "[1]", "result": "inactive"}, {"measurement": "AC50", "setting": "[2]", "result": "3.61 µM (active)"}, {"measurement": "AC50", "setting": "[3]", "result": "2.23 µM (active)"}, {"measurement": "outcome", "setting": "[4]", "result": "inactive"}]}
{"compound": "CN(C)C(=O)Nc1cccc(C(F)(F)F)c1", "values": [{"measurement": "AC50", "setting": "[1]", "result": "17.9 µM (active)"}, {"measurement": "AC50", "setting": "[2]", "result": "10.8 µM (active)"}, {"measurement": "outcome", "setting": "[10]", "result": "inactive"}, {"measurement": "outcome", "setting": "[11]", "result": "inactive"}]}
{"compound": "CCCCN(CC)c1c([N+](=O)[O-])cc(C(F)(F)F)cc1[N+](=O)[O-]", "values": [{"measurement": "outcome", "setting": "[1]", "result": "inactive"}, {"measurement": "outcome", "setting": "[2]", "result": "inactive"}, {"measurement": "outcome", "setting": "[4]", "result": "inactive"}]}
{"compound": "COP(=O)(OC)SCn1c(=O)oc2cc(Cl)cnc21", "values": [{"measurement": "outcome", "setting": "[8]", "result": "inactive"}]}
